# Source: publication PMC5700166
# Substitutions are numbered along the chain they refer to.
# Columns and labels:
# Experiment in all cases: protein-binding microarray (PBM); PBM: ~300 nM protein, 6 mM HEPES pH 7.8, 80 mM KCl, 0.5 mM EDTA, 0.5 mM EGTA, 6% glycerol, 35 ng/ul poly-dIdC, 1% milk, 1 h, room temperature; Ap Aiptasia and Nv Nematostella (sea anemones) / Co Capsaspora / Aq Amphimedon (sponge) / Dm Drosophila / Hu human; RHD is the Rel homology domain; high values mean tight binding
# Settings in all cases: dsDNA, one strand shown
# GST-Ap-NF-kB RHD = target: T1, GST-Ap-NF-kB RHD (Exaiptasia pallida (Aiptasia), UniProt A0A913YAJ5 2-422)
# T1 sequence: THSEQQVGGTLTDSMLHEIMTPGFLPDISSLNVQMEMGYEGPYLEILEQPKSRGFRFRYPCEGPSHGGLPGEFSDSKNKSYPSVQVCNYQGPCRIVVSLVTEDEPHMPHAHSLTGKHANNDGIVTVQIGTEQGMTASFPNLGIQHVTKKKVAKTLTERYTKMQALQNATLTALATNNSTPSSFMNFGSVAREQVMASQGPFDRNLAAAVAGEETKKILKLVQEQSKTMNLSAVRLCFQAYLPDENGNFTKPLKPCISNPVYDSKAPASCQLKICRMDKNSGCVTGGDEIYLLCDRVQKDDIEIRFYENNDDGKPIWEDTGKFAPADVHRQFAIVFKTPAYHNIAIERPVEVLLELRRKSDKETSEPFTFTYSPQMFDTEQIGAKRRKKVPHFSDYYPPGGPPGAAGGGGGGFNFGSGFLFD
# [1] = target: T2, GST-Nv-NF-kB (Cys allele) (Nematostella vectensis, UniProt E5G601 2-411)
# T2 sequence: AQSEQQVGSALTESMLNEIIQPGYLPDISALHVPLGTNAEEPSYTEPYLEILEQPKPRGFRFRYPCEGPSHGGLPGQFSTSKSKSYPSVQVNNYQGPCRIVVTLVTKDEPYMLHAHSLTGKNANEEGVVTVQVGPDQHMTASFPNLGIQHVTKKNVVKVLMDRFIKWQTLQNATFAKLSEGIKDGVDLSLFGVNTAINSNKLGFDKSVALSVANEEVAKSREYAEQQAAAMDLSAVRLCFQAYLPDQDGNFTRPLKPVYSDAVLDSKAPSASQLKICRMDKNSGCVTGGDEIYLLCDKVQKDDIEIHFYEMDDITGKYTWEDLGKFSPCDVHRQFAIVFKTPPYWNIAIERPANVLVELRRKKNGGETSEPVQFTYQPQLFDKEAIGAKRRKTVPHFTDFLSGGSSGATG
# [2] = target: T3, GST-Nv-NF-kB (Ser allele) (Nematostella vectensis, UniProt A7UNT2 2-411)
# T3 sequence: T2 sequence with Q21R, C66S, S207N, E215Q, V217A, E225K, A268E, D399E
# GST-Co-NF-kB = target: T4, GST-Co-NF-kB (Capsaspora owczarzaki, UniProt F1ARL5 200-546)
# T4 sequence: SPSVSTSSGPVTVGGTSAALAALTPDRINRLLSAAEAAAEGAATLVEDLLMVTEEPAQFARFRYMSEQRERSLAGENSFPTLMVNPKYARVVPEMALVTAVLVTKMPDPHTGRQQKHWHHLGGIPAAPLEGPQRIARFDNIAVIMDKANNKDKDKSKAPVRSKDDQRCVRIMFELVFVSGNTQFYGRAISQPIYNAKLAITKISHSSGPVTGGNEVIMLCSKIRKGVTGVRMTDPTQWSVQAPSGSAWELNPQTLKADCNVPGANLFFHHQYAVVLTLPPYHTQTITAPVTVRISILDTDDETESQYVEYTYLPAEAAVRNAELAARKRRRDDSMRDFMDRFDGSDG
# GST-Aq-NF-kB = target: T5, GST-Aq-NF-kB (Amphimedon queenslandica, UniProt A9Y5G7 2-389)
# T5 sequence: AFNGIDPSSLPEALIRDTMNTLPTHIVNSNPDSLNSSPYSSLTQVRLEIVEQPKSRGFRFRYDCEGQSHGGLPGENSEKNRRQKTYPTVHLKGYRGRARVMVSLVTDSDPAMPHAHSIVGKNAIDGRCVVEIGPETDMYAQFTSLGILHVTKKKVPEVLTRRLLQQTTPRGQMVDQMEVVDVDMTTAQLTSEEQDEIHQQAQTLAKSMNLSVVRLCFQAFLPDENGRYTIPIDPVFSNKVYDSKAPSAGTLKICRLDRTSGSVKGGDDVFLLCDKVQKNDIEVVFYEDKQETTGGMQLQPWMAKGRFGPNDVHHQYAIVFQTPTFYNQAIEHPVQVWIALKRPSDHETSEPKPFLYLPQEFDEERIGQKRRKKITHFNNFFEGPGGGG
# GST-Dm-Relish = target: T6, GST-Dm-Relish (Drosophila melanogaster, UniProt Q94527 99-473)
# T6 sequence: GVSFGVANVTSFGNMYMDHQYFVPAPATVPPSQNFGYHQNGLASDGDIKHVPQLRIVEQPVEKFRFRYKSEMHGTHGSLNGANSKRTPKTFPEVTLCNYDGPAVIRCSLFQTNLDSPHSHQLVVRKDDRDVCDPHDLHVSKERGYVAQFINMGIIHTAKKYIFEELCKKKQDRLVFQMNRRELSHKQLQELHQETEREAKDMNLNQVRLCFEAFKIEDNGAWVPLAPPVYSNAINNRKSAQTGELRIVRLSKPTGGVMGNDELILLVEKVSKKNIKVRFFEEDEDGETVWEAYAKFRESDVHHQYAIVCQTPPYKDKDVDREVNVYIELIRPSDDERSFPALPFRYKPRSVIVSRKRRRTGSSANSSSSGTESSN
Sequence,binding signal (GST-Ap-NF-kB RHD),binding signal [1],binding signal [2],binding signal (GST-Co-NF-kB),binding signal (GST-Aq-NF-kB),binding signal (GST-Dm-Relish)
CCGATTAACATCAGGGGGGGGACTGATGTTAATCGGGTCTTGATTCGCTTGACGCTGCTG,7.06 z-score,5.11 z-score,4.69 z-score,4.78 z-score,5.29 z-score,
CCGATTAACATCAAGGGAAAAATTGATGTTAATCGGGTCTTGATTCGCTTGACGCTGCTG,3.76 z-score,6.35 z-score,7 z-score,5.22 z-score,5.11 z-score,1.89 z-score
CCGATTAACATCAAATAATTCCCTGATGTTAATCGGGTCTTGATTCGCTTGACGCTGCTG,4.23 z-score,7.21 z-score,7.13 z-score,5.48 z-score,6.69 z-score,4.85 z-score
CCGATTAACATCAAAAGTTTCCCTGATGTTAATCGGGTCTTGATTCGCTTGACGCTGCTG,5.05 z-score,7.19 z-score,6.7 z-score,6.99 z-score,7 z-score,4.85 z-score
CCGATTAACATCAGGGAGACCCCTGATGTTAATCGGGTCTTGATTCGCTTGACGCTGCTG,6.28 z-score,3.82 z-score,1.04 z-score,2.28 z-score,6.87 z-score,6.09 z-score
CCGATTAACATCAAATCCCCCCTTGATGTTAATCGGGTCTTGATTCGCTTGACGCTGCTG,8.14 z-score,6.82 z-score,7.98 z-score,6.62 z-score,6.8 z-score,7.95 z-score
CCGATTAACATCACCCCCACCCCTGATGTTAATCGGGTCTTGATTCGCTTGACGCTGCTG,3.49 z-score,2.96 z-score,1.75 z-score,4.43 z-score,3.33 z-score,3.84 z-score
CCGATTAACATCAGGGGTAACACTGATGTTAATCGGGTCTTGATTCGCTTGACGCTGCTG,1.82 z-score,1.03 z-score,1.27 z-score,4.28 z-score,2.5 z-score,
CCGATTAACATCAGGGAAGACGTTGATGTTAATCGGGTCTTGATTCGCTTGACGCTGCTG,1.82 z-score,1.64 z-score,1.93 z-score,1.67 z-score,1.11 z-score,
CCGATTAACATCACGGGGGGAAATGATGTTAATCGGGTCTTGATTCGCTTGACGCTGCTG,6.31 z-score,6.61 z-score,7.51 z-score,11.2 z-score,5.52 z-score,4.78 z-score
CCGATTAACATCAGCATGGGAAATGATGTTAATCGGGTCTTGATTCGCTTGACGCTGCTG,1.97 z-score,2.72 z-score,2.33 z-score,1.93 z-score,1.67 z-score,
CCGATTAACATCAGGGGAACTCATGATGTTAATCGGGTCTTGATTCGCTTGACGCTGCTG,6.56 z-score,6.78 z-score,7.59 z-score,5.3 z-score,4.88 z-score,6.03 z-score
CCGATTAACATCAGGGGGGGGCATGATGTTAATCGGGTCTTGATTCGCTTGACGCTGCTG,4.94 z-score,4.84 z-score,4.15 z-score,4.65 z-score,3.82 z-score,3.78 z-score
